Test results reported in article PMC5540273 (PLoS ONE, 2017).

What was measured:
Settings in all cases: concentration: 1 μM, replicates: in singlicate; n = 1
SGK2 = system: SGK2
SGK3 = system: SGK3
SGK = system: SGK
SIK2 = system: SIK2
SIK = system: SIK
SLK = system: SLK
SNARK = system: T1, SNARK
T1 construct: gene NUAK2

SNRK = system: SNRK
SRC = system: SRC
SRMS = system: SRMS
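Note: KINOMEscan kinase panel screen.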

| Structure (SMILES) | %Inh (SGK2) | %Inh (SGK3) | %Inh (SGK) | %Inh (SIK2) | %Inh (SIK) | %Inh (SLK) | %Inh (SNARK) | %Inh (SNRK) | %Inh (SRC) | %Inh (SRMS) |
| --- | --- | --- | --- | --- | --- | --- | --- | --- | --- | --- |
| O=C(Nc1n[nH]c2nc(-c3ccccc3)c(Cl)cc12)C1CC1 [SB-734909] | 5% | 12% | 9% | 27% | 0% | 15% | 0% | 33% | 0% | 0% |
| COc1cc2nccc(Nc3cccc(Oc4ccccc4)c3)c2cc1OC.Cl [GW284543] | 0% | 0% | 37% | 0% | 0% | 21% | 0% | 0% | 7% | 55% |
| COc1ccc(-c2cc3c(C)nc(N)nc3n([C@H]3CC[C@H](O)CC3)c2=O)cn1 | 0% | 0% | 0% | 0% | 0% | 0% | 0% | 0% | 0% | 0% |
| Nc1n[nH]c2ncc(-c3ccccc3)cc12 [SB-517081] | 2% | 9% | 7% | 12% | 2% | 0% | 0% | 0% | 0% | 8% |
| Nc1nc(N)c2nc(-c3ccccc3)[nH]c2n1 [SKF-12778] | 18% | 7% | 15% | 22% | 17% | 21% | 19% | 0% | 19% | 0% |
| CCC(=O)c1c(-c2ccccc2)c2cc(Cl)ccc2c(=O)n1Cc1cc(S(C)(=O)=O)n(CC(N)=O)n1 | 0% | 0% | 0% | 2% | 0% | 0% | 0% | 0% | 0% | 0% |
| COc1cccc(C2=C(N(C)c3ccccc3)C(=O)NC2=O)c1 [SB-334865] | 0% | 3% | 0% | 0% | 0% | 13% | 0% | 0% | 0% | 0% |
| CN1C(=O)C(Nc2cc(Cl)c(O)c(Cl)c2)=C(c2ccc(Cl)cc2)C1=O [SB-404321] | 0% | 0% | 0% | 0% | 0% | 0% | 0% | 0% | 0% | 0% |
| CCc1ccc(-c2ccc3c(c2)-c2nn(C)cc2S(=O)(=O)N3C)cc1 | 0% | 0% | 0% | 0% | 0% | 12% | 0% | 0% | 0% | 46% |
| Fc1cccc(CSc2nnc(-c3ccc4c(c3)CCO4)o2)c1 | 24% | 9% | 8% | 0% | 12% | 5% | 12% | 10% | 5% | 0% |
| CN(C)c1cc(-c2ccc3c(N)n[nH]c3c2)nc(N)n1 [GSK2219329] | 0% | 3% | 5% | 0% | 0% | 13% | 0% | 0% | 12% | 0% |
| COc1cc2ncn(-c3cc(OCCCc4ccccc4)c(C(N)=O)s3)c2cc1OC [GSK205189] | 0% | 0% | 0% | 0% | 2% | 79% | 0% | 0% | 0% | 0% |
| COc1ccc(-n2cnc3c(N)ncnc32)cc1 [SKF-97236] | 6% | 11% | 0% | 14% | 0% | 11% | 24% | 0% | 0% | 0% |
| CCn1c(-c2nonc2N)nc2ccccc21 [SB-693162/GW549034] | 12% | 62% | 12% | 0% | 10% | 20% | 51% | 40% | 0% | 0% |
| OCCCNc1nccc(-c2c(-c3cccc(C(F)(F)F)c3)nn3cc(C(F)(F)F)ccc23)n1 [GW630813] | 0% | 6% | 0% | 0% | 0% | 4% | 0% | 0% | 0% | 0% |
| COc1cc(Nc2nccc(N3CCC(NC(=O)C4COc5ccccc5O4)C3)n2)cc(OC)c1OC (stereo not shown) [GSK1379761] | 0% | 0% | 17% | 0% | 0% | 17% | 23% | 0% | 53% | 11% |
| CCCC(=O)Nc1n[nH]c2ncc(-c3cccc4ccccc34)cc12 [SB-642057] | 0% | 26% | 0% | 0% | 0% | 14% | 0% | 0% | 0% | 4% |

| Structure (SMILES) | %Inh (SGK2) | %Inh (SGK3) | %Inh (SGK) | %Inh (SIK2) | %Inh (SIK) | %Inh (SLK) | %Inh (SNARK) | %Inh (SNRK) | %Inh (SRC) | %Inh (SRMS) |
| --- | --- | --- | --- | --- | --- | --- | --- | --- | --- | --- |
| COc1cc(OC)cc(-c2cc3cnc(N)nc3nc2NC(=O)NC(C)(C)C)c1 | 0% | 17% | 0% | 0% | 6% | 0% | 0% | 1% | 0% | 0% |
| O=C1NC(=O)C(c2ccccc2)=C1Nc1cccc(O)c1 [SB-390534] | 9% | 20% | 11% | 0% | 0% | 51% | 16% | 0% | 0% | 17% |
| Cc1nnc(-c2ccc(C)c(-c3ccc(C(=O)O)cc3)c2)o1 [GW608005] | 0% | 0% | 0% | 0% | 0% | 0% | 5% | 0% | 0% | 0% |
| Cc1c(Cn2c(C)nn3c(=O)cc(N4CCO[C@H](C)C4)nc23)cccc1C(F)(F)F [GSK2373690] | 13% | 0% | 26% | 0% | 1% | 18% | 0% | 0% | 1% | 0% |
| Cc1ccc(-c2ccc3c(ccc4sc5c(c43)NC[C@@H](C)N=C5N(C)C)n2)cn1 | 0% | 0% | 0% | 0% | 3% | 0% | 0% | 0% | 0% | 0% |
| O=C(Nc1n[nH]c2nc(-c3ccccc3)c(Br)cc12)C1CC1 [SB-708998] | 0% | 0% | 5% | 0% | 5% | 20% | 4% | 18% | 4% | 0% |
| CN1C(=O)C(Nc2ccccc2)=C(c2ccccc2)C1=O [SB-300079] | 0% | 11% | 7% | 7% | 3% | 0% | 12% | 0% | 0% | 21% |
| COC(=O)c1c(-c2ccccc2)c2cc(C)ccc2c(=O)n1Cc1ccccc1 | 0% | 0% | 0% | 0% | 3% | 0% | 0% | 0% | 0% | 0% |
| Cc1ccc(Oc2ccc(Nc3ncnc4cc[nH]c34)cc2C)cn1 | 5% | 5% | 12% | 0% | 21% | 10% | 6% | 32% | 16% | 22% |
| FC(F)(F)c1ccc(-c2ncn(CCCN3CCOCC3)c2-c2ccncc2)cc1 [SB-217780] | 25% | 0% | 5% | 0% | 0% | 0% | 0% | 18% | 0% | 0% |
| COC(=O)c1c(-c2ccccc2)c2cc(Br)ccc2c(=O)n1Cc1ccc(S(C)(=O)=O)cc1 | 21% | 23% | 14% | 0% | 22% | 0% | 20% | 11% | 8% | 0% |
| COc1ccc(-c2coc3ccc(-c4nnc(SCc5cccc(C#N)c5)o4)cc23)cc1 | 0% | 21% | 0% | 0% | 17% | 18% | 30% | 18% | 3% | 0% |
| CCS(=O)c1ccc(-c2coc3ccc(-c4nnc(C)o4)cc23)cc1 (stereo not shown) | 13% | 23% | 7% | 5% | 13% | 0% | 30% | 0% | 0% | 0% |
| O=C(Nc1n[nH]c2cc(-c3ccccc3F)ccc12)C1CC1 [SB-733371] | 11% | 12% | 5% | 5% | 0% | 1% | 1% | 0% | 0% | 14% |
| Cc1cccc(-c2nc(Nc3ccc4c(cnn4C)c3)c3ccccc3n2)n1 [GW876731] | 37% | 3% | 0% | 0% | 0% | 2% | 21% | 0% | 11% | 0% |
| C[C@@H]1CC[C@H](C(=O)NC2CCCCC2)CN1c1cc(-c2ccc3c(N)n[nH]c3c2)nc(N)n1 [GSK2291363] | 0% | 13% | 0% | 3% | 29% | 20% | 31% | 0% | 3% | 11% |
| Cc1nn2c(=O)cc(N3CCOCC3)nc2n1Cc1cccc(Cl)c1Cl [GSK2342769] | 0% | 0% | 0% | 0% | 0% | 4% | 0% | 0% | 4% | 0% |
